Experimental data published in publication PMC5540273 (PLoS ONE, 2017).

Legend:
Details in all cases: concentration: 1 μM, replicates: in singlicate; n = 1
CDK2 = test system: CDK2
CDK3 = test system: CDK3
CDK4-cyclinD1 = test system: CDK4-cyclinD1
CDK4-cyclinD3 = test system: CDK4-cyclinD3
CDK4 = test system: CDK4
CDK5 = test system: CDK5
CDK7 = test system: CDK7
CDK8 = test system: CDK8
CDK9 = test system: CDK9
CDKL1 = test system: CDKL1
CDKL2 = test system: CDKL2
CDKL3 = test system: CDKL3
CDKL5 = test system: CDKL5
CHEK1 = test system: CHEK1
CHEK2 = test system: CHEK2
CIT = test system: CIT
CLK1 = test system: CLK1
CLK2 = test system: CLK2
CLK3 = test system: CLK3
CLK4 = test system: CLK4
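Also: KINOMEscan kinase panel screen.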

| SMILES | %Inh (CDK2) | %Inh (CDK3) | %Inh (CDK4-cyclinD1) | %Inh (CDK4-cyclinD3) | %Inh (CDK4) | %Inh (CDK5) | %Inh (CDK7) | %Inh (CDK8) | %Inh (CDK9) | %Inh (CDKL1) | %Inh (CDKL2) | %Inh (CDKL3) | %Inh (CDKL5) | %Inh (CHEK1) | %Inh (CHEK2) | %Inh (CIT) | %Inh (CLK1) | %Inh (CLK2) | %Inh (CLK3) | %Inh (CLK4) |
| --- | --- | --- | --- | --- | --- | --- | --- | --- | --- | --- | --- | --- | --- | --- | --- | --- | --- | --- | --- | --- |
| COC(=O)c1c(-c2ccccc2)c2cc(Cl)ccc2c(=O)n1Cc1ccc(S(C)(=O)=O)cc1 | 0% | 0% | 0% | 4% | 0% | 7% | 10% | 0% | 7% | 9% | 0% | 0% | 33% | 0% | 10% | 4% | 3% | 0% | 10% | 10% |
| Nc1nccc2scc(-c3ccc4c(c3)CCN4C(=O)Cc3cc(F)ccc3F)c12 [GSK2587663] | 0% | 18% | 0% | 0% | 0% | 0% | 0% | 61% | 0% | 23% | 17% | 0% | 0% | 8% | 10% | 27% | 24% | 0% | 93.5% | 19% |
| Cc1cc(N2CCC(NS(=O)(=O)c3ccc(F)cc3)CC2)nc(Nc2cccc(C#N)c2)n1.O=C(O)C(F)(F)F [GSK1653537] | 4% | 0% | 0% | 0% | 5% | 0% | 0% | 10% | 0% | 0% | 24% | 0% | 0% | 4% | 0% | 0% | 14% | 0% | 0% | 25% |
| Cn1ccc2ncnc(Nc3ccc(Oc4cccc(Cl)c4)c(Cl)c3)c21 | 0% | 0% | 0% | 0% | 0% | 21% | 14% | 22% | 15% | 10% | 23% | 26% | 23% | 2% | 7% | 0% | 0% | 0% | 0% | 1% |
| CC(C)N1CCC(n2cnc(-c3ccc(F)cc3)c2-c2ccnc(N)n2)CC1 [SB-223132] | 0% | 28% | 0% | 0% | 10% | 0% | 0% | 54% | 0% | 57% | 13% | 9% | 0% | 0% | 0% | 69% | 5% | 0% | 10% | 0% |
| Cc1ccc(C)c(NC(=O)NCCNc2ccnc(Nc3ccc(F)cc3)n2)c1 [GSK1379878] | 0% | 0% | 0% | 0% | 43% | 0% | 0% | 29% | 0% | 0% | 0% | 0% | 0% | 5% | 0% | 8% | 23% | 0% | 0% | 0% |
| CNc1nccc(-c2c(-c3ccc(F)cc3)ncn2CCCN2CCOCC2)n1 [SB-222516] | 0% | 0% | 17% | 16% | 0% | 0% | 7% | 38% | 0% | 24% | 6% | 10% | 2% | 0% | 43% | 0% | 4% | 16% | 18% | 3% |
| CS(=O)(=O)CCNCc1ccc(-c2ccc3ncnc(Nc4ccc(OCc5ccccc5)c(Cl)c4)c3c2)o1.Cl [GW574783] | 5% | 10% | 21% | 0% | 0% | 0% | 0% | 43% | 0% | 0% | 11% | 0% | 0% | 6% | 0% | 23% | 0% | 0% | 0% | 21% |
| CC(C)(C)OC(=O)NC1CCCN(c2cc(-c3ccc4c(N)n[nH]c4c3)nc(N)n2)C1 (stereo not drawn) [GSK2286096] | 0% | 0% | 0% | 0% | 0% | 0% | 0% | 0% | 2% | 0% | 5% | 0% | 7% | 0% | 0% | 26% | 55% | 27% | 7% | 16% |
| O=C(CCO)NCCn1ccc2ncnc(Nc3ccc(Oc4cccc(C(F)(F)F)c4)c(Cl)c3)c21 | 0% | 0% | 0% | 0% | 0% | 0% | 0% | 6% | 0% | 15% | 9% | 0% | 0% | 0% | 0% | 0% | 1% | 0% | 0% | 5% |
| COc1ccc(NC(=O)c2ccc(-c3cc(-c4nnc(C)o4)ccc3C)cc2)cc1 [GW595885] | 0% | 22% | 14% | 0% | 0% | 0% | 0% | 9% | 0% | 0% | 13% | 0% | 0% | 0% | 0% | 22% | 17% | 0% | 94.8% | 20% |
| CN1CCC(n2cnc(-c3ccc(F)cc3)c2-c2ccnc(NC3CCNCC3)n2)CC1 [SB-229482] | 0% | 0% | 33% | 11% | 44% | 4% | 30% | 11% | 0% | 0% | 22% | 3% | 0% | 0% | 39% | 2% | 0% | 0% | 4% | 9% |
| Nc1nc(-c2ccc3c(N)n[nH]c3c2)cc(N2CCC[C@@H](C(=O)Nc3ccccc3)C2)n1.O=C(O)C(F)(F)F.O=C(O)C(F)(F)F [GSK2288359] | 0% | 0% | 0% | 0% | 0% | 0% | 0% | 23% | 0% | 15% | 6% | 0% | 2% | 0% | 0% | 23% | 45% | 29% | 8% | 21% |
| CNc1nccc(-c2c(-c3ccc(F)cc3)ncn2C2CCN(C)CC2)n1 [SB-222903] | 0% | 0% | 0% | 0% | 0% | 0% | 0% | 46% | 1% | 13% | 0% | 0% | 0% | 0% | 6% | 53% | 0% | 3% | 12% | 0% |
| Fc1ccc(-c2ncn(CCCNCc3ccccc3)c2-c2ccncc2)cc1 | 0% | 7% | 0% | 13% | 0% | 4% | 27% | 0% | 0% | 0% | 0% | 1% | 21% | 17% | 0% | 27% | 33% | 1% | 0% | 0% |
| Cc1ccc(NC(=O)c2cccc(C#N)c2)cc1-c1ccc(C(=O)Nc2ccncc2)cc1 [GSK1398463] | 0% | 7% | 0% | 9% | 0% | 0% | 0% | 0% | 0% | 15% | 40% | 0% | 11% | 19% | 0% | 47% | 29% | 0% | 23% | 24% |
| O=C(Nc1ccccc1F)NC1CCN(c2ccnc(Nc3ccc(F)cc3)n2)C1 (stereo not drawn) [GSK1379722] | 0% | 16% | 0% | 2% | 31% | 0% | 0% | 22% | 0% | 18% | 30% | 0% | 0% | 8% | 0% | 2% | 21% | 0% | 24% | 17% |
| O=C(NCCCN1CCCC1=O)c1cnc(NCc2cc(Cl)ccc2Cl)nc1NC1CCNCC1 | 0% | 2% | 0% | 0% | 0% | 11% | 33% | 0% | 0% | 3% | 0% | 20% | 0% | 0% | 6% | 0% | 0% | 0% | 0% | 0% |
| OCCOCCn1ccc2ncnc(Nc3ccc(Oc4cccc(Cl)c4)c(Cl)c3)c21 | 0% | 0% | 0% | 0% | 0% | 0% | 0% | 0% | 0% | 0% | 0% | 5% | 0% | 0% | 0% | 2% | 0% | 0% | 0% | 0% |
| COc1ccc(-c2oc3ncnc(N)c3c2-c2ccc(OC)cc2)cc1 [SB-589132] | 0% | 6% | 27% | 12% | 59% | 0% | 0% | 62% | 0% | 5% | 2% | 0% | 2% | 0% | 0% | 0% | 29% | 0% | 0% | 0% |
| FC(F)(F)c1ccc(-c2nn3ncccc3c2-c2ccnc(Nc3cccc(C(F)(F)F)c3)n2)cc1 [GW828205] | 1% | 0% | 2% | 0% | 0% | 0% | 0% | 32% | 0% | 55% | 0% | 0% | 0% | 0% | 0% | 16% | 4% | 0% | 0% | 0% |
